Measured values as given in PubChem BioAssay AID1159580 (chemical genetic matrix, 2015).
The whole screen tested about 5,500 compounds, of which about 2,000 (36%) were called active. Roughly 18% stayed inconclusive and do not appear here. Cut-off read from the data, not from the text of the source: active = normalized growth mostly below about 0.91 (no sharp cut-off); inconclusive = no clear call, values can overlap the other calls; inactive = mostly above about 0.92. The list shows a part of the results.

Assay: chemical genetic growth profiling, strain panel (AID 1159580);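 note: tested at 20 µM; growth read once vehicle control cultures reached saturation at 30 °C; 1 = growth at the plate median or of vehicle wells; lower values mean less growth of the strain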
Conditions: S. cerevisiae deletion strains, growth OD

Measured: normalized growth

CC(=O)Oc1ccccc1C(=O)O
inactive: locus YAL021C, strain ccr4, hits give low values 0.993 | locus YAL026C, strain drs2, hits give low values 1 | locus YAL030W, strain snc1, hits give low values 1 | locus YAL040C, strain CLN3, hits give low values 0.996 | locus YBL061C, strain skt5, hits give low values 0.989 | locus YBR009C, strain hhf1, hits give low values 1.03 | locus YBR023C, strain chs3, hits give low values 1 | locus YBR171W, strain sec66, hits give low values 0.985 | locus YBR231C, strain swc5, hits give low values 1.01 | locus YBR279W, strain paf1, hits give low values 0.992 | locus YCL011C, strain gbp2, hits give low values 1 | locus YCL016C, strain dcc1, hits give low values 0.983 | locus YCL061C, strain MRC1 (second series), hits give low values 1 | locus YCL069W, strain vba3, hits give low values 1 | locus YCR088W, strain abp1, hits give low values 0.989 | locus YDL005C, strain med2, hits give low values 0.985 | locus YDL040C, strain nat1, hits give low values 0.996 | locus YDR001C, strain nth1, hits give low values 0.995 | locus YDR069C, strain doa4, hits give low values 1.01 | locus YDR137W, strain rgp1, hits give low values 1 | locus YDR150W, strain NUM1, hits give low values 0.992 | locus YDR159W, strain sac3, hits give low values 0.938 | locus YDR195W, strain ref2 1 | locus YDR297W, strain sur2, hits give low values 1.01 | locus YDR334W, strain swr1, hits give low values 0.991 | locus YDR335W, strain msn5, hits give low values 1.03 | locus YDR392W, strain spt3, hits give low values 0.906 | locus YEL003W, strain gim4, hits give low values 1.01 | locus YEL037C, strain rad23, hits give low values 0.998 | locus YEL061C, strain CIN8 (second series), hits give low values 0.996 | locus YER002W, strain NOP16, hits give low values 0.988 | locus YER015W, strain faa2, hits give low values 1.01 | locus YER016W, strain bim1, hits give low values 0.977 | locus YER111C, strain swi4, hits give low values 0.985 | locus YER155C, strain BEM2 (second series), hits give low values 0.996 | locus YFR010W, strain ubp6, hits give low values 1.09 | locus YGL167C, strain pmr1, hits give low values 1 | locus YGL173C, strain kem1, hits give low values 1 | locus YGL227W, strain vid30, hits give low values 0.989 | locus YGL240W, strain doc1, hits give low values 1 | locus YGL253W, strain hxk2, hits give low values 1.03 | locus YHR013C, strain ard1, hits give low values 0.969 | locus YHR027C, strain rpn1, hits give low values 1.02 | locus YHR030C, strain SLT2, hits give low values 1.03 | locus YHR079C, strain IRE1, hits give low values 1.04 | locus YHR142W, strain chs7, hits give low values 1.01 | locus YJL092W, strain hpr5, hits give low values 1 | locus YJL095W, strain BCK1 (second series), hits give low values 0.989 | locus YJL095W, strain BCK1, hits give low values 1.05 | locus YJL115W, strain asf1, hits give low values 0.988 | locus YJL129C, strain trk1, hits give low values 0.995 | locus YJL154C, strain vps35, hits give low values 0.989 | locus YJL164C, strain tpk1, hits give low values 0.999 | locus YJL166W, strain qcr8, hits give low values 1.01 | locus YJL187C, strain SWE1, hits give low values 0.987 | locus YJR066W, strain TOR1, hits give low values 0.978 | locus YKL160W, strain elf1, hits give low values 0.971 | locus YKR026C, strain gcn3, hits give low values 0.994 | locus YKR091W, strain srl3, hits give low values 1 | locus YLL001W, strain dnm1, hits give low values 0.974 | locus YLL026W, hits give low values 0.992 | locus YLL041C, strain sdh2, hits give low values 0.983 | locus YLR027C, strain aat2, hits give low values 1.01 | locus YLR113W, strain HOG1, hits give low values 1.01 | locus YLR221C, strain rsa3, hits give low values 0.996 | locus YLR258W, strain gsy2, hits give low values 0.997 | locus YLR262C, strain YPT6 (second series), hits give low values 0.984 | locus YLR320W, strain mms22, hits give low values 0.975 | locus YLR342W, strain FKS1, hits give low values 0.997 | locus YLR357W, strain rsc2, hits give low values 0.964 | locus YLR370C, strain arc18, hits give low values 1 | locus YLR384C, strain iki3, hits give low values 0.971 | locus YML120C, strain ndi1, hits give low values 1.02 | locus YMR058W, strain fet3, hits give low values 1 | locus YMR125W, strain sto1, hits give low values 0.997 | locus YMR129W, hits give low values 0.985 | locus YMR205C, strain PFK2, hits give low values 1.02 | locus YMR231W, strain pep5, hits give low values 0.994 | locus YNL071W, strain lat1, hits give low values 0.998 | locus YNL153C, strain GIM3, hits give low values 0.994 | locus YNL175C, strain NOP13, hits give low values 0.989 | locus YNL183C, strain NPR1, hits give low values 0.997 | locus YNL197C, strain WHI3, hits give low values 0.995 | locus YNL209W, strain ssb2, hits give low values 1.02 | locus YNL224C, strain SQS1, hits give low values 0.988 | locus YNL248C, strain rpa49, hits give low values 0.956 | locus YNL322C, strain KRE1 (second series), hits give low values 0.966 | locus YNR049C, strain mso1, hits give low values 1 | locus YOR001W, strain rrp6, hits give low values 1.02 | locus YOR070C, strain gyp1, hits give low values 0.998 | locus YOR080W, strain dia2, hits give low values 1 | locus YOR083W, strain WHI5 (second series), hits give low values 1.01 | locus YOR083W, strain WHI5, hits give low values 0.929 | locus YOR106W, strain vam3, hits give low values 0.994 | locus YOR231W, strain MKK1, hits give low values 1.06 | locus YOR265W, strain rbl2, hits give low values 1.02 | locus YOR270C, strain vph1, hits give low values 1.04 | locus YOR290C, strain snf2, hits give low values 0.989 | locus YPL051W, strain arl3, hits give low values 1 | locus YPL055C, strain LGE1, hits give low values 0.969 | locus YPL078C, strain atp4, hits give low values 0.984 | locus YPL106C, strain sse1, hits give low values 0.976 | locus YPL240C, strain hsp82, hits give low values 1 | locus YPL241C, strain CIN2, hits give low values 0.999 | locus YPL256C, strain CLN2, hits give low values 1.03
